Experimental data: PubChem BioAssay (Tox21)
Records with an inconclusive call do not appear. Active and inactive are the calls of the source. Unless noted, calls come from the whole dose curve.

How the values were obtained:
[1] = Nuclear factor erythroid 2-related factor 2/antioxidant responsive element (Nrf2/ARE) small molecule agonists: qHTS cell viability counter screen in human keratinocytes (AID 1919968; active = well fitted curve in the direction sought with a large enough effect in the repeat runs; an effect the other way counts as inactive or inconclusive; note: nearly all actives have a fitted effect of over 55% in size)
Method in brief: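 KeratinoSens cells (HaCaT keratinocytes stably carrying an ARE-luciferase reporter) were seeded at 1,500 cells/well and rested 5 h at 37 C/5% CO2. They were then exposed to compounds in DMSO for 23 h. Viability was read by CellTiter-Fluor fluorescence after 1 h.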

[2] = Nuclear factor erythroid 2-related factor 2/antioxidant responsive element (Nrf2/ARE) small molecule agonists: luciferase reporter gene qHTS assay in human keratinocytes (AID 1919969); note: nearly all actives have a fitted effect of over 35% in size
[3] = target: Gonadotropin-releasing hormone receptor (Homo sapiens) (UniProt P30968); test: Human gonadotropin-releasing hormone receptor (GnRHR) small molecule agonists, calcium flux assay in GnRHR-HEK293 cells (AID 1920063); note: nearly all actives have a fitted effect of over 35% in size
Gonadotropin-releasing hormone receptor (Homo sapiens), sequence (P30968 whole entry, looked up): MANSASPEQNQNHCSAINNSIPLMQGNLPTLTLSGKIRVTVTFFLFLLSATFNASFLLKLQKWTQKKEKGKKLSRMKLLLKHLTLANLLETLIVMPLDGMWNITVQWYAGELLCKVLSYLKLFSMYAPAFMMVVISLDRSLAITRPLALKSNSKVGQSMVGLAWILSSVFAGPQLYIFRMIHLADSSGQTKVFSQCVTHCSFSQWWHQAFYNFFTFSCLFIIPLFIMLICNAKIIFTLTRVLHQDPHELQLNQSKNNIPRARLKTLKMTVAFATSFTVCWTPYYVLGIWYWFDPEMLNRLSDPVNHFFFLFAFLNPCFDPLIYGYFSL
Method in brief: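 HEK293 cells stably expressing human GnRHR were plated 18 h at 37 °C, loaded with calcium dye 1 h at 37 °C, then given compound in agonist mode; fluorescence (Ex/Em 480/540) read kinetically for 3 min at 1 s intervals.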

[4] = target: KiSS-1 receptor (Homo sapiens) (UniProt Q969F8); test: Human kisspeptin (KISS1R) small molecule agonists, calcium flux assay in KISS1R-HEK293 cells (AID 1920064; active = well fitted curve in the direction sought with a large enough effect in the repeat runs; an effect the other way counts as inactive or inconclusive)
KiSS-1 receptor (Homo sapiens), sequence (Q969F8 whole entry, looked up): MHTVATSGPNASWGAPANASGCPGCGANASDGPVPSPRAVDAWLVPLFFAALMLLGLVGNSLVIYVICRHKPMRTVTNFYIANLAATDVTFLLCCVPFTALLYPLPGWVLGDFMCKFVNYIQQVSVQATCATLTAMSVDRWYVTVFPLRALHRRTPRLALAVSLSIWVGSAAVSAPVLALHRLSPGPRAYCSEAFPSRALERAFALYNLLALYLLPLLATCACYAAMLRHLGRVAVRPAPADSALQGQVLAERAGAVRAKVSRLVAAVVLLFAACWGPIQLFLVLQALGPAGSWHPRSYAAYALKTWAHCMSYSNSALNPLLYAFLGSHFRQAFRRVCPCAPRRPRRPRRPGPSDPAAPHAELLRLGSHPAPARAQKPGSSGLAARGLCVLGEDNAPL
Method in brief: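 HEK293 cells stably expressing human KISS1R were plated 18 h at 37 °C, loaded with calcium dye for 1 h at 37 °C, then given compound by pin tool. Fluorescence (Ex/Em 480/540) was read kinetically for 3 min.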

[5] = G protein-coupled receptor (GPCR) small molecule agonists, calcium flux assay: HEK293 wild type cell line counter screen (AID 1920065)
Method in brief: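 Cells were plated and cultured 18 h at 37 C/5% CO2, then loaded with calcium dye for 1 h at 37 C. Compounds in DMSO were pin-transferred in agonist mode, and fluorescence (Ex/Em 480/540) was read kinetically for 3 min at 1 s intervals.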

[6] = p53 small molecule agonists, cell-based qHTS assay with human liver microsomes (AID 1963577);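 note: p53 response element beta-lactamase reporter cells with liver microsomes plus NADPH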
Method in brief: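 In this qHTS, p53 response-element beta-lactamase cells receive test compound together with a microsome/NADPH activating system (0.5 mg/mL final each) and are incubated 16 h at 37 C before LiveBLAzer fluorescence detection.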

[7] = p53 small molecule agonists, cell-based qHTS assay with rat liver microsomes (AID 1963578)
Method in brief: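 Agonist mode in p53RE-bla reporter cells, with compounds co-incubated 16 h at 37 C alongside 0.5 mg/mL rat liver microsomes and 0.5 mg/mL NADPH (final), followed by a 2 h LiveBLAzer detection step.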

[8] = p53 small molecule agonists, cell-based qHTS assay with human liver microsomes: qHTS cell viability counter screen (AID 1963579); note: nearly all actives have a fitted effect of over 45% in size
Method in brief: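 Metabolically activated exposure: compounds, human liver microsomes and NADPH (0.5 mg/mL final apiece) were added to p53RE-bla cells seeded 5 h earlier, left 16 h at 37 C, and then assessed for viability by CellTiter-Glo luminescence.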

[9] = p53 small molecule agonists, cell-based qHTS assay with rat liver microsomes: qHTS cell viability counter screen (AID 1963580); note: nearly all actives have a fitted effect of over 45% in size
Method in brief: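 p53RE-bla HCT-116 cells were exposed 16 h at 37 C to compounds with rat liver microsomes (0.5 mg/mL) and NADPH (0.5 mg/mL). Viability was measured in the same wells as ATP content by CellTiter-Glo luminescence.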

[10] = p53 small molecule agonists, cell-based qHTS assay: qHTS cell viability counter screen (AID 1963581); note: nearly all actives have a fitted effect of over 45% in size
Method in brief: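 p53RE-bla HCT-116 cells were exposed to compounds for 16 h at 37 C; after the beta-lactamase FRET read in the same wells, CellTiter-Glo was added and luminescence (intracellular ATP) read after 30 min at room temperature.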

[11] = p53 small molecule agonists, cell-based qHTS assay (AID 1963582; active = well fitted activation curve with a large enough effect in the signal ratio in the repeat runs, not every such curve was filed as active; the % refers to the signal ratio)
Method in brief: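 p53RE-bla beta-lactamase reporter cells rested 5 h at 37 C/5% CO2, then received compounds in DMSO by pin transfer and were incubated 16 h at 37 C. LiveBLAzer B/G FRET substrate was loaded for 2 h at room temperature before fluorescence reading.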

[12] = target: 5-hydroxytryptamine receptor 2A (Homo sapiens) (UniProt P28223); test: 5-hydroxytryptamine receptor 2A (HTR2A) small molecule antagonists, cell-based qHTS assay (AID 1963586); note: nearly all actives have a fitted effect of over 45% in size
5-hydroxytryptamine receptor 2A (Homo sapiens), sequence (P28223 whole entry, looked up): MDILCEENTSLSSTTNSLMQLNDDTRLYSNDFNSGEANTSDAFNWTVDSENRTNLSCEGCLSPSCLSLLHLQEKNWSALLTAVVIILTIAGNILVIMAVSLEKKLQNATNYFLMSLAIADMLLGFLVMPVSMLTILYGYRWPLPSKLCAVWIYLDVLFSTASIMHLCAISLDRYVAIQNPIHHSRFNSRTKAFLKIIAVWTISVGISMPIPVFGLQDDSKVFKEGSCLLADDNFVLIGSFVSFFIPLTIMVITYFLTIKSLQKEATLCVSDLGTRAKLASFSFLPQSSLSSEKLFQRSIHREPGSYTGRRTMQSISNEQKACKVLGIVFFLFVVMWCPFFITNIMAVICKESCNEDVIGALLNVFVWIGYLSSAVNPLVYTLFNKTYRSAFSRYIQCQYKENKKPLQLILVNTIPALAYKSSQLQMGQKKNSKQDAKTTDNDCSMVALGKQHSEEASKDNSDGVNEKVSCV
Method in brief: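 Antagonist-mode intracellular calcium assay: DOI (4 nM) added after 5 min compound pre-incubation at room temperature to dye-loaded HTR2A-CHO cells. Fluorescence followed for 3 min, sampled every second.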

[13] = target: 5-hydroxytryptamine receptor 2A (Homo sapiens) (UniProt P28223); test: 5-hydroxytryptamine receptor 2A (HTR2A) small molecule agonists, cell-based qHTS assay (AID 1963587); note: nearly all actives have a fitted effect of over 30% in size
Method in brief: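 CHO cells stably expressing human HTR2A, plated 18 h, loaded with calcium dye 1 h at 37 C. Agonist mode: compounds added and intracellular calcium fluorescence recorded kinetically for 2 min at 1 sec intervals.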

[14] = target: Muscarinic acetylcholine receptor M1 (Homo sapiens) (UniProt P11229); test: Cholinergic receptor muscarinic 1 (CHRM1) small molecule antagonists, cell-based qHTS assay (AID 1963588); note: nearly all actives have a fitted effect of over 40% in size
Muscarinic acetylcholine receptor M1 (Homo sapiens), sequence (P11229 whole entry, looked up): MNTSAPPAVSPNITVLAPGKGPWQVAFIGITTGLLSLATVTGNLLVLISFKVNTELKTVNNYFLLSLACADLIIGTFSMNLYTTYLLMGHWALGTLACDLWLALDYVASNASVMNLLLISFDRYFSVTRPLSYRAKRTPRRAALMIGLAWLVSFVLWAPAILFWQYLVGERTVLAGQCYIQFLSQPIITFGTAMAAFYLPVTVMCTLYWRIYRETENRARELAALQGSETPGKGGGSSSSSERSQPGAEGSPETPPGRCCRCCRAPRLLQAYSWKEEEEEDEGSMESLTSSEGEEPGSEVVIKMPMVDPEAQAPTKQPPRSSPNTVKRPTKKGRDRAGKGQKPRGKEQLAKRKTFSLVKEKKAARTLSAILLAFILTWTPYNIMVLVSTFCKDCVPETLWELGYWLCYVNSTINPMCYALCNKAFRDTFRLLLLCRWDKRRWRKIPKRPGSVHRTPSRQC
Method in brief: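 CHRM1-CHO calcium-flux assay, antagonist mode. Cells were seeded 18 h, dye-loaded 1 h at 37 C and given compound for 5 min at RT, then acetylcholine was added at 50nM. FDSS fluorescence was read 3 min; 15 concentrations, three runs.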

[15] = target: Muscarinic acetylcholine receptor M1 (Homo sapiens) (UniProt P11229); test: Cholinergic receptor muscarinic 1 (CHRM1) small molecule agonists, cell-based qHTS assay (AID 1963589); note: nearly all actives have a fitted effect of over 35% in size
Method in brief: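 CHO cells stably expressing human CHRM1, seeded 18 h at 37 C/5% CO2, dye-loaded 1 h at 37 C, then given compound in agonist mode; intracellular calcium fluorescence read kinetically at 1 s intervals. Fifteen concentrations, three independent runs.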

[16] = cAMP Responsive Elements (CRE) small molecule agonists, cell-based qHTS assay (AID 1963590)
Method in brief: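 CRE-bla HEK 293T cells in DMEM with 10% dialyzed FBS, NEAA, pyruvate and 25 mM HEPES were plated 18 h at 37 C/5% CO2, then exposed to compounds in DMSO for 3 h before LiveBLAzer B/G FRET substrate addition.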

[17] = cAMP Responsive Elements (CRE) small molecule antagonists, cell-based qHTS assay (AID 1963591; active = well fitted inhibition curve with a large enough effect in the signal ratio in the repeat runs, not every such curve was filed as active; the % refers to the signal ratio)
Method in brief: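 CRE-bla HEK293T cells were plated 18 h at 37 °C/5% CO2, pinned with compound in DMSO, then stimulated with NKH477 at 0.25 uM final for 3 h. LiveBLAzer B/G FRET substrate was added and plates incubated 2 h at room temperature.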

[18] = target: Beta-2 adrenergic receptor (Homo sapiens) (UniProt P07550); test: Adrenergic beta2 receptor (ADRB2) small molecule antagonists, cell-based qHTS assay (AID 1963592); note: series mostly up to about 92 µM; nearly all actives have a fitted effect of over 50% in size
Beta-2 adrenergic receptor (Homo sapiens), sequence (P07550 whole entry, looked up): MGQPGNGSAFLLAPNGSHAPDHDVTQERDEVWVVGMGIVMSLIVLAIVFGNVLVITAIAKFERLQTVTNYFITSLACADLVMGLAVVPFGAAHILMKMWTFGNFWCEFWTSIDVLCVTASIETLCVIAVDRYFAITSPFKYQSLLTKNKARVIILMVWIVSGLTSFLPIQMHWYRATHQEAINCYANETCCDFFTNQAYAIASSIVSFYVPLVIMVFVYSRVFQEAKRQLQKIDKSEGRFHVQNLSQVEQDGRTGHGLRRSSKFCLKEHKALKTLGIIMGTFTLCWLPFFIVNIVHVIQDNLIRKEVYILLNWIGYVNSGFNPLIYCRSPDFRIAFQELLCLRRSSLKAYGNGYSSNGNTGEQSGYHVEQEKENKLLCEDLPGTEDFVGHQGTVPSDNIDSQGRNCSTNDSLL
Method in brief: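 Cells (CHO, stable ADRB2 overexpression) incubated 18-20hr at 37C; compounds added from DMSO; agonist mix (1nM isoproterenol, 100uM IBMX, 25uM Ro-20-1724) added; 0.5hr RT; d2-cAMP and anti-cAMP-cryptate added; 1hr RT; 665/615 nm read.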

[19] = target: Beta-2 adrenergic receptor (Homo sapiens) (UniProt P07550); test: Adrenergic beta2 receptor (ADRB2) small molecule agonists, cell-based qHTS assay (AID 1963593);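 note: CHO cells stably overexpressing human ADRB2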
Method in brief: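 CHO cells stably over-expressing ADRB2 were plated overnight at 37C, then dosed with compounds plus a stimulation mix containing 100uM IBMX and 25uM Ro-20-1724 for 0.5hr at room temperature. cAMP was measured by HTRF competition, 1hr.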

[20] = target: D(2) dopamine receptor (Homo sapiens) (UniProt P14416); test: Dopamine D2 receptor (DRD2) small molecule agonists, cell-based qHTS assay (AID 1963594); note: nearly all actives have a fitted effect of over 35% in size
D(2) dopamine receptor (Homo sapiens), sequence (P14416 whole entry, looked up): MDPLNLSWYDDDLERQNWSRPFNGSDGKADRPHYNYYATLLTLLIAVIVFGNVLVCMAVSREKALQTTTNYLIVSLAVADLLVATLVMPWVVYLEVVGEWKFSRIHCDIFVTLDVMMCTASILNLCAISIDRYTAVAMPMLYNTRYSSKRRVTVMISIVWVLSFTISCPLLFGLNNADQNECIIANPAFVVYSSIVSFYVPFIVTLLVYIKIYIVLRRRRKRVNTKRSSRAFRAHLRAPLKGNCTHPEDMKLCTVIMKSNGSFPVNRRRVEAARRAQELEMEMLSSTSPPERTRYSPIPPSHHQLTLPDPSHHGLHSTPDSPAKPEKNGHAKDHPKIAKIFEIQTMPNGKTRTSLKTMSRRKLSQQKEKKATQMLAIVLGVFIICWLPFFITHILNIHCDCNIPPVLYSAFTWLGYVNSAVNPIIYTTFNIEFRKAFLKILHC
Method in brief: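 HEK293 cells stably expressing human DRD2, pre-treated with PDE inhibitor Ro20-1724 (0.1 mM final) and compound 10 min at room temperature, then stimulated with NKH477 (200nM […]) for 30 min. cAMP read by HTRF (665/620 nm).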

Measured: Potency

O=C(O)CCC(=O)Nc1ccc(S(=O)(=O)Nc2nccs2)cc1
inactive: [1] | [2] | [3] | [4] | [5] | [6] | [7] | [8] | [9] | [10] | [11] | [12] | [13] | [14] | [15] | [16] | [17] | [18]

CCCCCCCCCCCCC(=O)O
inactive: [1] | [2] | [3] | [4] | [5] | [6] | [7] | [8] | [9] | [10] | [11] | [12] | [13] | [14] | [15] | [16] | [17] | [18] | [19] | [20]

CC(C)CCCCCCCCCCCCCCC(=O)O
inactive: [1] | [2] | [3] | [4] | [5] | [6] | [7] | [8] | [9] | [10] | [11] | [12] | [13] | [14] | [15] | [16] | [17] | [18] | [19] | [20]

COC(OC)C(C)c1ccccc1 (stereo unspecified)
inactive: [1] | [2] | [3] | [4] | [5] | [6] | [7] | [8] | [9] | [10] | [11] | [12] | [13] | [14] | [15] | [16] | [17] | [18]

NC(=O)c1ccccc1N
inactive: [1] | [2] | [3] | [4] | [5] | [6] | [7] | [8] | [9] | [10] | [11] | [12] | [13] | [14] | [15] | [16] | [17] | [18] | [19] | [20]

NS(=O)(=O)c1cc2c(cc1Cl)NC(CC1CCCC1)NS2(=O)=O (stereo unspecified)
inactive: [1] | [2] | [3] | [4] | [5] | [6] | [7] | [8] | [9] | [10] | [11] | [12] | [13] | [14] | [15] | [16] | [17] | [18] | [19] | [20]

CC(C#N)(CCC(=O)O)N=NC(C)(C#N)CCC(=O)O (stereo unspecified)
inactive: [1] | [2] | [3] | [4] | [5] | [6] | [7] | [8] | [9] | [10] | [11] | [12] | [13] | [14] | [15] | [16] | [17] | [18] | [19] | [20]
